Source: the supplement of paper PMC10338343
± gives the standard deviation. In all, about 5,500 sequences were measured (“pre-steady-state target cleavage rate”: median about 0.1, highest 2% from about 0.64 on). This is one part of a sample in which the highest values are shown more often than they occur.

tested on: MIWI (PIWIL1) piRISC loaded with piRNA #2 (30 nt); experiment: pre-steady-state target cleavage rate (min^-1); MIWI and MILI are mouse PIWI proteins and EfPiwi is from a freshwater sponge; tags in brackets are library labels; higher = faster piRNA-guided slicing of the target; details: guide: piRNA #2 5'p-UUAGGUAACCCAGUAGAUCCAGAGGAAUUC; auxiliary factor: 500 nM mouse GTSF1
Protocol: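 Cleave-'n-Seq: a library of target RNAs (target site embedded in constant flanks, ACAGCATTCCGCGTTAGTGATATCCG... 5' flank; DNA-blocked outside the site) at 0.1 nM was incubated with 1 nM active mouse MILI or MIWI piRISC (synthetic 5'-monophosphorylated piRNA guide) with or without 500 nM mouse GTSF1 at 33 °C for 1 min to 16 h. Uncleaved targets were sequenced and normalised to non-target controls, and the pooled three trials were fitted to a burst-and-steady-state model to give the pre-steady-state cleavage rate (min^-1; k3 is constrained to at most 1e-4). Sequence is the target site only; target names encode pairing extent (gX:gY) and contiguous / 1-mismatch / 2-mismatch / bulge geometry. Fits with R² ≤ 0 are excluded.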

Sequence	pre-steady-state target cleavage rate
CAAUUCCUCUUGGAUCUACUGGGUUACCUAA	0.358 ± 0.046
CUUUUCCUCUGGAUCUACUGUGUUACCUAA	0.751 ± 0.048
GAAUACCUCUGGAUCUACUGGGUUACGUAA	0.609 ± 0.038
CUUAAGGUCUGGAUCUCCUGGGUUACCUAA	0.0565 ± 0.013
CAAUUCCUCUGGAUCUACUGGGUUACAUAA	0.739 ± 0.053
CAAUUCCUCUGGUUCUACUGGGUAACCUAA	0.162 ± 0.032
CUUAAGGACGGGAUCUACUGGGUUACCUAA	0.0681 ± 0.038
GAAUUCCUCUCGAUCUACUCGGUUACCUAA	0.123 ± 0.018
CUUAUCCUCUGGAACUACUGGGUUACCUUA	0.254 ± 0.03
CUAUACCUCAGGAUCUACUGGGUUACCUAA	0.465 ± 0.051
GAAUUCCUGUGGAUCUACUGCGUUACCUAA	0.362 ± 0.053
GAAUUCCUCACCAUCUACUGGGUUACCUAA	0.455 ± 0.051
CAAUUCCUCUGGUUCUACUGGGAUACCUAA	0.145 ± 0.038
CUUUUCCUCAGGAUCUACUGGGUUAGCUAA	0.133 ± 0.041
CUUUUCCUCUGGAUCUUCUGGGAUACCUAA	0.146 ± 0.022
CAAUACGUCUGGAUCUACUGGGUUACCUAA	0.494 ± 0.053
CAAAUCCUCUGGUUCUACUGGGUUACCUAA	0.79 ± 0.044
CUUAAGGUCUGGAUCAACUGGGUUACGUAA	0.293 ± 0.039
CAAUUCCUCAGGAUCUACUGGGUUACGUAA	0.594 ± 0.058
CUAUUCCUCUGGAUCUACUGUGUUACCUAA	0.696 ± 0.073
CUUAACCUCUGGAUCUAGUCGGUUACCUAA	0.0063 ± 0.0049
CUAUUCCUCUGGAUGUACUGGGUUACCUUA	0.403 ± 0.043
CUUAAGGUCAGGAUCUACUGGGUAACCUAA	0.00869 ± 0.0069
GAAUUCCUCUGGAACUACUGGGUUUCCUAA	0.646 ± 0.21
CAAUUCCUCUGGAUCUACUGGUUACCUAA	0.19 ± 0.046

Sequence	pre-steady-state target cleavage rate
CUUUUCCUCUGGAUCUACUGGGUUACCUAA [g2:g27:cont:t1A]	0.408 ± 0.057
CUUAUCGUCUGGAUCUACUGGGUUACCUUA	0.295 ± 0.066
CUUUUCCUCUCGAUCUACUGGGUUACGUAA	0.746 ± 0.034
CAAUUCCUCUGGAAGUACUGGGUUACCUAA	0.651 ± 0.044
CAAUUGCUCUGGAUCUACUGGGUUACCAAA	0.429 ± 0.071
CUUAACCUCUGGUUCUACUGGGUUACCUAA	0.479 ± 0.042
CAAUUCCUCUGGAUCUACUGAGGUUACCUAA	0.00648 ± 0.0048
CUUUUCCUCUCGAUCUACUGGGUUACCUAA	0.602 ± 0.04
CAAUUCCUUGGAUCUACUGGGUUACCUAA	0.45 ± 0.061
CUUAAGGACUGGAUCUACUAGGUUACCUAA	0.0835 ± 0.039
CUAUUCCUCUGGAACUUCUGGGUUACCUAA	0.299 ± 0.036
GAAUUCCUCUGGUUCUACUGGGUUUCCUAA	0.923 ± 0.3
CUUAAGGACUGGAUCUACUGGGUCUACCUAA	0.0638 ± 0.033
CUAUUCCUCUCCUUCUACUGGGUUACCUAA	0.569 ± 0.049
CUAUUCCUCUGGAUCUACUGAGUUACCUAA	0.823 ± 0.06
CUAUUCCUCUCCAUCUACUGGGUUACCUAA	0.647 ± 0.051
GAAUUCCUCUGAUCUACUGGGUUACCUAA	0.454 ± 0.062
GAAUUCCUCCUGGAUCUACUGGGUUACCUAA	0.445 ± 0.047
CUUAACCUCUGGUUCUACUGCGUUACCUAA	0.754 ± 0.077
CUUUACCUCUGGUUCUACUGGGUUACCUAA	0.514 ± 0.043
CUAUUCCACUGGAUCUACUGGGUUACGUAA	0.481 ± 0.066
GAAUUCCUCGGAUCUACUGGGUUACCUAA	0.432 ± 0.08
CUUAACCUCUGGAACUACUGGGUUAGCUAA	0.103 ± 0.016
GAAUUCCACUGGAUCUACUGGGUUACGUAA	0.803 ± 0.043
CUAUACCUCUGCAUCUACUGGGUUACCUAA	0.439 ± 0.042

Sequence	pre-steady-state target cleavage rate
CUUAAGGACUGGAUUCUACUGGGUUACCUAA	0.0274 ± 0.024
GAAUUCCUCUGGAUCUACUGGGUUACAUAA	0.64 ± 0.057
CAAUUGCUCUGGAUCUACUGGGUUACGUAA	0.536 ± 0.067
CUUAUCCUCUGGAUCUACUGGAUUACCUAA	0.402 ± 0.049
CAAUACCUCUGGUUCUACUGGGUUACCUAA	0.909 ± 0.066
CUUUUCCUCUGGUUCUACUGGGUUUCCUAA	0.522 ± 0.19
CUAUUCCACUGGAUCUACUCGGUUACCUAA	0.0817 ± 0.018
CUUUUCCUCUGGCAUCUACUGGGUUACCUAA	0.331 ± 0.089
CUAUUCGUCUGGAUCUACUGGGUUACCAAA	0.36 ± 0.064
CUUAAGGAGAGGAUCUACUGGGUUAACCUAA	0.00722 ± 0.0036
CUUUUCCACUGGAUCUACAGGGUUACCUAA	0.248 ± 0.016
CUAUUCCUCUGGUUCUACUGGGUUACGUAA	0.629 ± 0.059
CAAUUCCACUCGAUCUACUGGGUUACCUAA	0.798 ± 0.047
CUUAACCUCUGGAUCUACUGGGUAAGCUAA	0.05 ± 0.0099
GAAUUCCUCAGGAUCUACUGCGUUACCUAA	0.518 ± 0.048
GAAUUCCACUGGAUCUACUCGGUUACCUAA	0.193 ± 0.022
GAAUUCCUCUGGUUCUACUGGGUAACCUAA	0.288 ± 0.063
CUAUUCCUCUGAUCUACUGGGUUACCUAA	0.395 ± 0.048
CUUAACCUCUGGAUCUACUGGUUACCUAA	0.0564 ± 0.012
CUUAAGGUAUGGAUCUACUGGGUUACCUAA	0.323 ± 0.035
CUUAAGGAGACCUUCUACAGCGUUACCUAA	0.00566 ± 0.0029
CUAUUCCUCUGGAUCUACUGGGUUAACUAA	0.349 ± 0.071
GAAUUCCUCUGGAUCUACUGGGUUACCAUAA	0.383 ± 0.049
